Reference: PubChem BioAssay (EPA / NIEHS)
The source made the active and inactive calls. How the source made its calls: active means hit-call score of the fitted dose curve at least 0.9, where 1 is the maximum; inactive means score below 0.9.

test system: not listed separately; assay: ATG_BRE_CIS: Attagene CIS-FACTORIAL HepG2 Assay for human Bone Morphogenetic Protein (BMP) Response Element (BRE) (AID 2282933); settings: HepG2 BMP response element reporter, Attagene transcription factor profiling; actives raise or lower the signal
Procedure, shortened: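 Transient MRTU transfection of human HepG2 liver cells; 24 h compound treatment; total RNA isolated, reverse-transcribed, PCR-amplified, 6-FAM labelled, HpaI-cut, capillary electrophoresis. DMSO = negative control/baseline, bidirectional fit.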

Structure (SMILES)	outcome	AC50
ClC1=C(Cl)[C@]2(Cl)[C@@H]3[C@@H](Cl)[C@H](Cl)C[C@@H]3[C@@]1(Cl)C2(Cl)Cl	inactive	–
O=S(=O)(c1ccccc1)c1ccccc1	inactive	–
CCC(C)c1cc(C(C)(C)C)cc(-n2nc3ccccc3n2)c1O (configuration not stated)	inactive	–
CC1(C)C(=O)NC(=O)NC1=O	inactive	–
CC(=O)/C=C/c1ccccc1	–	50 µM (active)
c1ccc(P(c2ccccc2)c2ccccc2)cc1	inactive	–
CCOC(=O)COc1ccc(Cl)cc1Cl	inactive	–
CCN(CC)C(=S)S	inactive	–
N#Cc1cccc(C#N)c1	inactive	–
O=C1Nc2ccc(Cl)cc2C(c2ccccc2)=NC1O (configuration not stated)	inactive	–
N#CC(c1ccccc1)c1ccccc1	inactive	–
C[N+](C)=CCl	inactive	–

target: Retinoic acid receptor alpha (Homo sapiens) (UniProt P10276); assay: ATG_DR5_RAR_CIS: Attagene CIS-FACTORIAL HepG2 Assay for human Retinoic Acid Receptor Alpha (RARE), DR5 submotif (AID 2282934); settings: HepG2 Attagene cis-factorial RARE DR5 reporter, mRNA; actives raise or lower the signal
Sequence (P10276 whole entry, looked up): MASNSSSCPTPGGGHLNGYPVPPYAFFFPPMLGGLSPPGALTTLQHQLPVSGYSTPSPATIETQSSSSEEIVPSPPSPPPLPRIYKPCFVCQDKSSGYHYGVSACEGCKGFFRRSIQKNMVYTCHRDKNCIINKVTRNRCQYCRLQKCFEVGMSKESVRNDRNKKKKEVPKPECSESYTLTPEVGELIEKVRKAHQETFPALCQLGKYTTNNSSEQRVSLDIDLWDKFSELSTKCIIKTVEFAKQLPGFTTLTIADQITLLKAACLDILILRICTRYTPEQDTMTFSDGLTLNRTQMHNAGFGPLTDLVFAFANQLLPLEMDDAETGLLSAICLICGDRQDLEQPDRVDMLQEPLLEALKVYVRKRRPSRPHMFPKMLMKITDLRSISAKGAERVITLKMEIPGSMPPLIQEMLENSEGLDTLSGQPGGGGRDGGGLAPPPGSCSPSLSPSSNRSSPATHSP
Procedure, shortened: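 Endpoint fitted in both directions relative to DMSO as negative control. It reflects DR5 cis-element reporter mRNA induction in transiently transfected HepG2 cells, measured 24 h after dosing through RT-PCR and fluorescent capillary electrophoresis.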

Structure (SMILES)	outcome
O=C1C(Cl)=C(Cl)C(=O)C(Cl)=C1Cl	inactive
CC(C)c1ccc(O)cc1	inactive
CCOC(=O)N(C)N=O	inactive
CC(C)(O)C#N	inactive
CC(C)C#N	inactive
c1ccc(Nc2ccc3ccccc3c2)cc1	inactive
CC=Cc1ccc2c(c1)OCO2	inactive
Cc1ccc(OP(=O)(Oc2ccc(C)cc2)Oc2ccc(C)cc2)cc1 (tested in a mixture with another compound)	inactive
ClC1=C(Cl)[C@]2(Cl)[C@@H]3[C@@H](Cl)[C@H](Cl)C[C@@H]3[C@@]1(Cl)C2(Cl)Cl	inactive
CCOC(=O)COc1ccc(Cl)cc1Cl	inactive
N#Cc1cccc(C#N)c1	inactive
N#CC(c1ccccc1)c1ccccc1	inactive

target: Transcription factor E2F1 (Homo sapiens) (UniProt Q01094); assay: ATG_E2F_CIS: Attagene CIS-FACTORIAL HepG2 Assay for human E2F Transcription Factor 1 (AID 2282935); settings: HepG2 Attagene cis-reporter, E2F reporter RNA transcripts; actives raise or lower the signal
Sequence (Q01094 whole entry, looked up): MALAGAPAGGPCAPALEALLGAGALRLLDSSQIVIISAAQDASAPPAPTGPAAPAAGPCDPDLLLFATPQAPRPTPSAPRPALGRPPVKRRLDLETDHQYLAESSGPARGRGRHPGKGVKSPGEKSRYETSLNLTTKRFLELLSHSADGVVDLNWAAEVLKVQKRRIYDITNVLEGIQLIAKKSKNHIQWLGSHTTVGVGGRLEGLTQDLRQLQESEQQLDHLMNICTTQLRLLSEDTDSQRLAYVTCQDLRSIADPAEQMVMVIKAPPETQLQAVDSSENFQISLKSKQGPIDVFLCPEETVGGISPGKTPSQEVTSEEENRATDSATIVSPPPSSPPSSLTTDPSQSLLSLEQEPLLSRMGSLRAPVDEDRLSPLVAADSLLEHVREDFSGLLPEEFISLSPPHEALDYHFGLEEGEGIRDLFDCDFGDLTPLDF
Procedure, shortened: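 HepG2 cells transiently transfected with multiplexed cis-element reporter units, dosed for 24 h. Reporter mRNA measured by RT-PCR, 6-FAM primer-extension labeling, HpaI digestion and capillary electrophoresis; bidirectional fit versus DMSO baseline.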

Structure (SMILES)	outcome
O=C1C(Cl)=C(Cl)C(=O)C(Cl)=C1Cl	inactive
CC1CCC(=O)O1 (configuration not stated)	inactive
COc1cc(OC)c(OC)cc1C=O	inactive
CC(C)c1ccc(O)cc1	inactive
C[N+](C)(C)CC(=O)[O-]	inactive
[N-]=[N+]=CC(=O)OC[C@H](N)C(=O)O	inactive
COCC(=O)N(c1c(C)cccc1C)N1CCOC1=O	inactive
CCC1CCC(=O)O1 (configuration not stated)	inactive
C=COCCCl	inactive
CC[N+](=O)[O-]	inactive
CC(Cc1ccc(C(C)(C)C)cc1)CN1C[C@@H](C)O[C@@H](C)C1 (some centres not stated)	inactive
[Cl-].[Cl-].[Cl-].[Yb+3]	inactive
CCOC(=O)N(C)N=O	inactive
O=CNC(N1CCN(C(NC=O)C(Cl)(Cl)Cl)CC1)C(Cl)(Cl)Cl (configuration not stated)	inactive
CCC[N+](=O)[O-]	inactive
CC(C)(O)C#N	inactive
CC(C)C#N	inactive
c1ccc(Nc2ccc3ccccc3c2)cc1	inactive
CSc1nc(N=[N+]=[N-])nc(NC(C)C)n1	inactive
CC=Cc1ccc2c(c1)OCO2	inactive
ClC1=C(Cl)[C@]2(Cl)[C@@H]3[C@@H](Cl)[C@H](Cl)C[C@@H]3[C@@]1(Cl)C2(Cl)Cl	inactive
O=S(=O)(c1ccccc1)c1ccccc1	inactive
CCC(C)c1cc(C(C)(C)C)cc(-n2nc3ccccc3n2)c1O (configuration not stated)	inactive
CC1(C)C(=O)NC(=O)NC1=O	inactive
CC(=O)/C=C/c1ccccc1	inactive
c1ccc(P(c2ccccc2)c2ccccc2)cc1	inactive
N#CC(c1ccccc1)c1ccccc1	inactive
C[N+](C)=CCl	inactive

test system: not listed separately; assay: ATG_E_Box_CIS: Attagene CIS-FACTORIAL HepG2 Assay for human Enhancer Box (E-box) (AID 2282936); settings: HepG2 E-box cis-reporter transcription, actives raise or lower the signal
Procedure, shortened: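 HepG2 cells transiently transfected with multiplexed cis-element reporter units sensing endogenous transcription factor activity; 24 h compound exposure. Reporter mRNA measured by RT-PCR, 6-FAM primer extension, HpaI digestion and capillary electrophoresis; bidirectional fit versus DMSO.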

Structure (SMILES)	AC50	outcome
O=C1C(Cl)=C(Cl)C(=O)C(Cl)=C1Cl	58.4 µM (active)	–
N#CCCCCC#N	–	inactive
CC1CCC(=O)O1 (configuration not stated)	–	inactive
COc1cc(OC)c(OC)cc1C=O	–	inactive
CC(C)c1ccc(O)cc1	–	inactive
C[N+](C)(C)CC(=O)[O-]	–	inactive
CC(C)(c1cc(Cl)c(O)c(Cl)c1)c1cc(Cl)c(O)c(Cl)c1	–	inactive
O=C(NCNC(=O)NC1C(=O)NC(=O)N1CO)NC1C(=O)NC(=O)N1CO (configuration not stated)	–	inactive
[N-]=[N+]=CC(=O)OC[C@H](N)C(=O)O	–	inactive
COCC(=O)N(c1c(C)cccc1C)N1CCOC1=O	–	inactive
CC(C)CCCCCCCOP(=O)(Oc1ccccc1)Oc1ccccc1	–	inactive
CCC1CCC(=O)O1 (configuration not stated)	–	inactive
C=COCCCl	–	inactive
C=CCN(CC=C)C(=O)C(Cl)Cl	–	inactive
CC[N+](=O)[O-]	–	inactive
CC(Cc1ccc(C(C)(C)C)cc1)CN1C[C@@H](C)O[C@@H](C)C1 (some centres not stated)	–	inactive
[Cl-].[Cl-].[Cl-].[Yb+3]	–	inactive
CCOC(=O)N(C)N=O	–	inactive
O=CNC(N1CCN(C(NC=O)C(Cl)(Cl)Cl)CC1)C(Cl)(Cl)Cl (configuration not stated)	–	inactive
CCC[N+](=O)[O-]	–	inactive

Structure (SMILES)	AC50	outcome
CC(C)(O)C#N	–	inactive
CC(C)C#N	–	inactive
S=c1[nH]c2ccccc2[nH]1	–	inactive
CCCCCc1cc(O)cc(O)c1	36.9 µM (active)	–
c1ccc(Nc2ccc3ccccc3c2)cc1	–	inactive
CSc1nc(N=[N+]=[N-])nc(NC(C)C)n1	–	inactive
CC=Cc1ccc2c(c1)OCO2	–	inactive
Cc1ccc(OP(=O)(Oc2ccc(C)cc2)Oc2ccc(C)cc2)cc1 (tested in a mixture with another compound)	–	inactive
ClC1=C(Cl)[C@]2(Cl)[C@@H]3[C@@H](Cl)[C@H](Cl)C[C@@H]3[C@@]1(Cl)C2(Cl)Cl	–	inactive
O=S(=O)(c1ccccc1)c1ccccc1	–	inactive
CCC(C)c1cc(C(C)(C)C)cc(-n2nc3ccccc3n2)c1O (configuration not stated)	–	inactive
CC1(C)C(=O)NC(=O)NC1=O	–	inactive
CC(=O)/C=C/c1ccccc1	–	inactive
c1ccc(P(c2ccccc2)c2ccccc2)cc1	–	inactive
CCOC(=O)COc1ccc(Cl)cc1Cl	–	inactive
CCN(CC)C(=S)S	–	inactive
N#Cc1cccc(C#N)c1	–	inactive
O=C1Nc2ccc(Cl)cc2C(c2ccccc2)=NC1O (configuration not stated)	–	inactive
N#CC(c1ccccc1)c1ccccc1	–	inactive
C[N+](C)=CCl	–	inactive
